Assay results from PubChem BioAssay (NCATS).
Where “and” joins values, the source holds several entries; their conditions need not be identical. Equal values may be shown once. Results filed as inconclusive are left out. A call without a number means that no potency is given here. Unmarked numbers belong to inactive results. Calls of active or inactive are those of the source. The call rests on the fitted dose curve; in most records, active means well fitted curve in the direction sought with a large enough effect; inconclusive means small, poorly fitted or top-dose-only effect, or another doubt; inactive means no such curve, though single readings can be large; an effect the other way counts as inactive or inconclusive.

Assays:
[1] = biological target: Cellular tumor antigen p53 (Homo sapiens) (UniProt P04637); assay: Primary qHTS for small molecule compounds that upregulate eGFP-tagged delta133p53alpha (in N-terminal) cells. (AID 2060322); conditions: NCI-H358 eGFP-delta133p53alpha fluorescence, 24 h; activation: hits give high values; further: nearly all actives have a fitted effect of over 75% in size; further: potency means the concentration at half of the fitted maximal effect; on activation: series mostly up to about 56 µM
In short: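 NCI-H358 cells pre-induced 24 h with 10 ng/ml doxycycline to express N-terminal eGFP-delta133p53alpha, then dosed 24 h at 37C without doxycycline; fixed, Hoechst-stained, GFP intensity by laser scanning cytometry, normalized to DMSO (0%) and 57.5 uM 5-azacytidine (100%).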

[2] = biological target: Aldehyde dehydrogenase, mitochondrial (Homo sapiens) (UniProt P05091); assay: qHTS for Inhibitors of the Aldehyde Dehydrogenase Family (ALDH2) Primary screen (AID 2061308); further: nearly all actives have a fitted effect of over 55% in size
[3] = biological target: Retinaldehyde dehydrogenase 3 (Homo sapiens) (UniProt P47895); assay: qHTS for Inhibitors of the Aldehyde Dehydrogenase Family (ALDH1A3) Primary screen (AID 2061315)

Chain of Cellular tumor antigen p53 (Homo sapiens) (P04637 whole entry, looked up): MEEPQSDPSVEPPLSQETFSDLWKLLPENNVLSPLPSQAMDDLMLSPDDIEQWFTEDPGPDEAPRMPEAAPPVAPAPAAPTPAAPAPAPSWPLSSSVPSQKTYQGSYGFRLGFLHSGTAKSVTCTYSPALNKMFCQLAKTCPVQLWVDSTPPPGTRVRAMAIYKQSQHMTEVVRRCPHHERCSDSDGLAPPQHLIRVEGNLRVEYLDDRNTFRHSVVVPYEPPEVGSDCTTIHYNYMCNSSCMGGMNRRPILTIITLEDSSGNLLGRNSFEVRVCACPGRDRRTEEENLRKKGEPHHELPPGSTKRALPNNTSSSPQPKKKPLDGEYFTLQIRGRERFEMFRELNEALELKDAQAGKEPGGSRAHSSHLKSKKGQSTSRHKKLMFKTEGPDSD

Compound	activation [1]	Potency [2]	Potency [3]	Potency [1]	activity change, negative = inhibition [2]	activity change, negative = inhibition [3]
C=CC(C)(CC/C=C(\C)CC/C=C(\C)CC(O)/C=C(\C)C(=O)O)O[C@@H]1O[C@H](CO)[C@@H](O)[C@H](O)[C@H]1O[C@@H]1O[C@H](CO)[C@@H](O)[C@H](O)[C@H]1O (some centres undefined)	-12.2%	inactive	inactive	–	–	–
CCC(C)C(=O)OC[C@H]1O[C@H](O[C@H]2O[C@H](CO)[C@@H](O)[C@H](O)[C@H]2O)[C@H](O)[C@@H](O)[C@@H]1O (some centres undefined)	1.53%	inactive	inactive	–	–	–
CC1CC(=O)C2=C(C1)C1OC1C1(O)C2C(=O)c2cccc(O)c2C1O (centres undefined)	4.58%	inactive	inactive	–	–	–
C=C1[C@H](OC(C)=O)[C@H]2[C@@H](OC(C)=O)[C@](C)(OC(C)=O)C[C@]2(OC(C)=O)C(=O)[C@H](C)/C=C/C(C)(C)C(=O)[C@H](OC(=O)C(C)C)[C@H]1OC(C)=O	2.29%	inactive	inactive	–	–	–
C=C1C[C@]23C[C@H]1CC[C@H]2[C@@]12CC[C@H](O)[C@@](C)(C(=O)O1)[C@H]2[C@@H]3C(=O)O	5.34%	inactive	inactive	–	–	–
FC(F)(F)c1ccc(Nc2nc3ccc(Oc4ccnc(-c5ncc(C(F)(F)F)[nH]5)c4)cc3[nH]2)cc1	-7.84% and 12.4%	inactive	inactive	–	–	–
C/C=C/C=C/C(O)=C1/C(=O)[C@]2(C)C(=O)[C@@](C)(O)[C@H]1[C@H]([C@@]1(C)OC(=O)C(C)=C1O)[C@H]2C(=O)CC/C=C/C	-10.7%	inactive	inactive	–	–	–
COC(=O)[C@H]1[C@H]2C[C@@H]3c4[nH]c5cc(OC)ccc5c4CCN3C[C@H]2C[C@@H](OC(=O)/C=C/c2cc(OC)c(OC)c(OC)c2)[C@@H]1OC	–	inactive	inactive	7.93 µM (active)	–	–
C=CC(C)(C)C1(CC2NC(=O)C3CCCN3C2=O)C(=O)Nc2cc3c(cc21)C=CC(C)(C)O3 (centres undefined)	6.87%	inactive	inactive	–	–	–
CC12CCC(OC3OC(CO)C(O)C(OC4OC(CO)C(O)C(O)C4O)C3O)CC1CCC1C2CCC2(C)/C(=C3/COC(=O)C3)CCC12O (centres undefined)	-3.82%	inactive	inactive	–	–	–
CCOc1ccc(S(=O)(=O)n2c(C)nc3ccccc32)cc1	-4.33%	inactive	inactive	–	–	–
Cc1ccc(-c2ncccn2)c(C(=O)N2C[C@H](COc3ccc(F)cn3)CC[C@H]2C)c1	-14.3%	inactive	inactive	–	–	–
C=C1CC[C@@H]2[C@](C)(CO[C@@H]3O[C@H](CO)[C@@H](O)[C@H](O)[C@H]3O)[C@H](O)CC[C@@]2(C)[C@@H]1C/C=C1/C(=O)OC[C@H]1O	-8.93%	inactive	inactive	–	–	–
CC(C)=CCC[C@](C)(O[C@@H]1O[C@H](CO[C@@H]2O[C@@H](CO)[C@H](O)[C@H]2O[C@@H]2OC[C@@H](O)[C@H](O)[C@H]2O)[C@@H](O)[C@H](O)[C@H]1O)[C@H]1CC[C@]2(C)[C@@H]1[C@H](O)CC1[C@@]3(C)CC[C@H](O[C@@H]4O[C@H](CO)[C@@H](O)[C@H](O)[C@H]4O[C@@H]4O[C@H](CO)[C@@H](O)[C@H](O)[C@H]4O)C(C)(C)C3CC[C@]12C (some centres undefined)	-6.87%	–	–	–	1.66% [at 11.2 µM]	19.1% [at 11.2 µM]
CN1[C@@H]2CC[C@H]1CC(OC(=O)c1c[nH]c3ccccc13)C2 (some centres undefined)	-6.21% and -7.16%	inactive	inactive	–	–	–
CC1=C(CCC(C)CC(=O)O)[C@@]2(C)CCCC(C)(C)C2CC1=O (some centres undefined)	-29.5%	inactive	inactive	–	–	–
CCOC(=O)C1=Cc2ccc(C(F)(F)C(F)(F)F)cc2N=C(N)C1	-1.79%	inactive	inactive	–	–	–
CCN(CCN(C)C)C(=O)CNCc1cc(C(N)=O)ccn1	-3.67%	inactive	inactive	–	–	–
CCOC(=O)N1CCC(N2CCC[C@@H](NC(=O)c3ccccc3C)C2)CC1	-2.86%	inactive	inactive	–	–	–
COC(=O)C1=CO[C@@H](O[C@@H]2O[C@H](CO)[C@@H](O)[C@H](O)[C@H]2O)[C@@H]2C(COC(C)=O)=C[C@H](O)[C@H]12	-14.5%	inactive	inactive	–	–	–
C=C1CC[C@@]2(OC1)O[C@H]1CC3[C@@H]4CC=C5C[C@H](O[C@H]6OC[C@@H](O)C(O)[C@@H]6O[C@@H]6O[C@@H](C)[C@H](O)[C@@H](O[C@@H]7O[C@H](CO)[C@@H](O)[C@H](O)[C@H]7O)[C@H]6O)C[C@@H](O)[C@]5(C)C4CC[C@]3(C)[C@H]1[C@@H]2C (some centres undefined)	-6.25%	inactive	inactive	–	–	–
COc1cc(/C=C/C(=O)O[C@@H]2C[C@](O)(C(=O)O)C[C@@H](O)[C@H]2O)ccc1O	3.57%	inactive	inactive	–	–	–
C=C(C(=O)O)[C@H]1C[C@]2(C)[C@@H](O)CC[C@]23O[C@H]1C[C@@H]3C	18.8%	inactive	inactive	–	–	–
O=C(O)Cc1cn([C@@H]2O[C@H](CO)[C@@H](O)[C@H](O)[C@H]2O[C@@H]2O[C@H](CO)[C@@H](O)[C@H](O)[C@H]2O)c2ccccc12	3.82%	inactive	inactive	–	–	–
CC1CCC2C(C)(C)[C@H](O)CC[C@]2(C)C12Cc1c(O)cc3c(c1O2)CN(C(CCC(=O)O)C(=O)O)C3=O (some centres undefined)	-2.29%	inactive	inactive	–	–	–
C=CC1(C)CC2CCC3C(C)(C(=O)O)CCCC3(C)C2=CC1=O (centres undefined)	-16%	inactive	inactive	–	–	–
CC(C)(OC1OC(CO)C(O)C(O)C1O)C1CCC(O)(CO)C2CC(=O)C(C)(O)C2C1 (centres undefined)	22.9%	inactive	inactive	–	–	–

Compound	activation [1]	Potency [2]	Potency [3]	Potency [1]	activity change, negative = inhibition [2]	activity change, negative = inhibition [3]
CNCCN1CCC(c2cc(CN(C)C(=O)c3cccc(Oc4ccccc4)c3)ccn2)CC1	-4.33%	inactive	inactive	–	–	–
Cc1cc(C)c(NC(=O)N(Cc2ccc3c(c2)Cc2ccccc2-3)C2CCCCCC2)c(C)c1	15.3%	inactive	inactive	–	–	–
C1CCN2CC3C[C@@H](CN4CCCC[C@@H]34)[C@H]2C1	-23.2%	inactive	inactive	–	–	–
O=C(O)CC1CC(c2ccccc2)=NO1 (centres undefined)	16.3%	inactive	inactive	–	–	–
C/C1=C\CC[C@]2(C)O[C@@H]2[C@H](O)[C@H](C(C)C)[C@H](OC(=O)/C=C/c2ccccc2)C1	6.25%	inactive	inactive	–	–	–
CC1CCC2C(C)(C)C(O)CCC2(C)C12Cc1c(O)cc3c(c1O2)CN=C3N (centres undefined)	12.5%	inactive	inactive	–	–	–
Cc1cc(Nc2nc(NC(C)c3ncc(F)cn3)ncc2Cl)n[nH]1 (centres undefined)	8.04%	inactive	inactive	–	–	–
C=C1CCC2C(C)(C)CC(O)CC2(C)C1CCC(C)CC(=O)O (centres undefined)	2.68%	inactive	inactive	–	–	–
CC1C(=O)OCC2=CC[N+]3([O-])CCC(OC(=O)C(C)(O)C1(C)O)C23 (centres undefined)	24.1%	inactive	inactive	–	–	–
CCC/C=C/C=C/C1CC(O)C2(O)C(=O)OCC12 (centres undefined)	6.11%	inactive	inactive	–	–	–
C=C(C(=O)O)[C@@H]1CC=C2CCC[C@H](C)[C@@]2(C)C1	-21.4%	inactive	inactive	–	–	–
C=C(C)[C@H]1C[C@@H](O)C(=C)CC[C@@H](O)C(=C)[C@@H](O)C1	-8.04%	inactive	inactive	–	–	–
O=C(OC[C@H]1O[C@H](O[C@H]2CO[C@H](CO)[C@@H](O)[C@@H]2O)[C@H](O)[C@@H](O)[C@H]1O)c1ccccc1	-4.58%	inactive	inactive	–	–	–
COc1c2c(c(CO)c3c1C(=O)OC3)OC1(C)CCC3(O)C(C)(C)OC(=O)CCC3(C)C1C2 (centres undefined)	-16%	inactive	inactive	–	–	–
C=C1[C@@H](C2=CC(=O)OC2)CC[C@@]2(O)[C@@H]1CC1[C@H]2CC[C@@H]2C[C@@H](O[C@H]3O[C@@H](C)[C@@H](O[C@@H]4O[C@H](CO[C@@H]5O[C@H](CO)[C@@H](O)[C@H](O)[C@H]5O)[C@@H](O)[C@H](O)[C@H]4O)[C@H](OC)[C@H]3O)CC[C@]12C (some centres undefined)	7.14%	inactive	inactive	–	–	–
CC1=CC(=O)C2C(C)(C)CC(O)CC2(C)C1CO (centres undefined)	-17.6%	inactive	inactive	–	–	–
C=C1C[C@]23C[C@H]1CC[C@H]2[C@@]12C=C[C@H](O)[C@@](C)(C(=O)O1)[C@H]2[C@@H]3C(=O)O	-28.2%	inactive	inactive	–	–	–
O=C1OCC(c2ccccc2)=C1Cc1ccccc1	-8.4%	inactive	inactive	–	–	–
CCNC(=O)Nc1ccc(-c2nc3c(c(N4CCOCC4C)n2)CCN(C2COC2)C3)cc1 (centres undefined)	12.4%	inactive	inactive	–	–	–
CCCn1cc2c(nc(NC(=O)Nc3ccc(OC)cc3)n3nc(-c4ccco4)nc23)n1	9.07%	inactive	inactive	–	–	–
COC(=O)C1(O)C(OC(C)=O)CCC2C3(CC(c4ccoc4)OC3=O)C(C)=CCC21C(=O)OC (centres undefined)	9.82%	inactive	inactive	–	–	–
c1ccc(Cc2ncc3c(n2)CCNCC3)cc1	7%	inactive	inactive	–	–	–
CCCCC1CCC(c2nc(-c3ccncc3)no2)CC1 (centres undefined)	-6.68%	inactive	inactive	–	–	–
CC12CCC3c4ccc(OC5OC(C(=O)O)C(O)C(O)C5O)cc4CCC3C1CCC2O (centres undefined)	11.7%	inactive	inactive	–	–	–
O=C(O)c1ccc(OC2OC(CO)C(O)C(O)C2O)cc1 (centres undefined)	-11.6%	inactive	inactive	–	–	–
CCCC(=O)NCCc1csc(-c2ccc(Cl)cc2)n1	1%	inactive	inactive	–	–	–
